Bioassay records from PubChem BioAssay.
Sampled rows, rich in hits. Any-hit rate of the full collection: about 3.5%.
TEAD-YAP inh: TEAD-YAP interaction inhibition, primary screen, TEAD-YAP interaction inhibitor project, luminescence, HEK-TIYL cells. TEAD-Gal4/YAP UAS-luciferase luminescence. inhibition, % at 9.12 µM. 1.4% of 640,000 active. AID 1259422, 2018; in the data active = inhibition above about 32%;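 note: 0% = median of test compound wells and 100% = reference inhibitor wells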
MITF inh: MITF inhibitors, primary screen, biochemical, AlphaScreen, human. Microphthalmia-associated transcription factor (Homo sapiens), O75030. AlphaScreen MITF homodimerization, bead proximity signal. inhibition, % at 2.6 µM. 0.91% of 650,000 active. AID 1259374, 2018; in the data active = inhibition above about 50%;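 note: 0% = vehicle wells with protein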
Target sequence (O75030 whole entry, looked up): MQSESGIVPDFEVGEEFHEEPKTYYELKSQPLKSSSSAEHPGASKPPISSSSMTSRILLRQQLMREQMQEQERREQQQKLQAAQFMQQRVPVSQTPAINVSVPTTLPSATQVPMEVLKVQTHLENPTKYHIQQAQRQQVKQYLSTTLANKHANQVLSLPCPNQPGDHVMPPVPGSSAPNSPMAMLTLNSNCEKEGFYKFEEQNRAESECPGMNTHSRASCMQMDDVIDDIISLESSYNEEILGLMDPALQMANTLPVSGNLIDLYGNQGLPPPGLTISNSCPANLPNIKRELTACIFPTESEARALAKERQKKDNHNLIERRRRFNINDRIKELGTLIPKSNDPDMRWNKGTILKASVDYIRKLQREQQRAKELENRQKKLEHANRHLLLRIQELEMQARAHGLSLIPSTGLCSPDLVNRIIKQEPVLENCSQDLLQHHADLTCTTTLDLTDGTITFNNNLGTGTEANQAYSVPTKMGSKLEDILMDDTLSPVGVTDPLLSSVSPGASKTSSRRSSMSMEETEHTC
FBW7 activator: FBW7 E3 ligase activators, primary screen, biochemical, AlphaScreen, human. F-box/WD repeat-containing protein 7 (Homo sapiens), Q969H0. AlphaScreen FBW7–phospho-cyclin E peptide binding, activator screen. normalized activity (activation), % at 26.1 µM. 0.13% of 650,000 active. AID 1259310, 2017; in the data active = normalized activity above about 1.9%;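 note: purified mutant Fbw7 with reduced substrate affinity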
GPR151 activ: activators of human GPR151, primary screen, cell-based, PathHunter beta-arrestin, luminescence; AID 1508602, 2020; activation, % at 11.2 µM; PathHunter beta-arrestin GPR151 cells; 1% of 650,000 active; G-protein coupled receptor 151 (Homo sapiens), Q8TDV0; in the data active = activation above about 4.9%;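 note: 0% = median of compound wells and 100% = cells with positive control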
MITF confirm: MITF inhibitors, retest of hits, confirmation, biochemical, AlphaScreen, triplicate | 16% of 4,700 active | inhibition, % at 2.6 µM | AlphaScreen MITF homodimerization, biotin/His-MITF beads | shares compounds with MITF inh;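 active = inhibition above a cutoff derived from the DMSO control wells, cut at about 28% in these data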;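 note: 0% = MITF dimer wells with DMSO only; inhibitors lower the bead chemiluminescence by keeping MITF from dimerizing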
AlphaScreen DR: AlphaScreen optical interference compounds, dose response, counter-screen, biochemical, HTS; 6% of 480 active; IC50, µM; AlphaScreen optical interference counterscreen, cell-free; shares compounds with MITF inh; call rule not given here
AS interf ctr: AlphaScreen optical interference compounds, counter-screen for MITF inhibitor project, biochemical, triplicate | shares compounds with MITF inh | LysRS AlphaScreen counterscreen, signal interference | inhibition, % at 2.6 µM | 7.6% of 4,700 active;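 active = inhibition above a cutoff derived from the DMSO control wells, cut at about 30% in these data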
Starred values were filed as active, the others as inactive.

What do the screens show for `COCCNCCOCCOc1c(C)cc(C)cc1Cl`?
TEAD-YAP inh: 6; MITF inh: 53*; FBW7 activator: 0; GPR151 activ: 0; MITF confirm: 4; AS interf ctr: 12

Results for Cc1ccc(S(=O)(=O)C(CNC(=O)c2ccco2)c2cccs2)cc1 (stereo not drawn) ?
TEAD-YAP inh: -5; MITF inh: 95*; FBW7 activator: 1; GPR151 activ: 1; MITF confirm: 83*; AlphaScreen DR: >6.6; AS interf ctr: 5

Results for CCOc1ccc(CN2CCN(Cc3ccc(OC)c(OC)c3)CC2)cc1 ?
TEAD-YAP inh: 25; MITF inh: 47; FBW7 activator: 0; GPR151 activ: 2

What do the screens show for `CC(C)OCCCNCc1cc2ccccc2nc1Cl`?
TEAD-YAP inh: 6; MITF inh: 56*; FBW7 activator: 0; GPR151 activ: -1; MITF confirm: 12; AS interf ctr: 7

Results for COC(=O)c1c(C)oc2ccc(NS(=O)(=O)c3ccc(Cl)cc3)cc12 ?
TEAD-YAP inh: 16; MITF inh: -5; FBW7 activator: 0; GPR151 activ: 0

What do the screens show for `CCNS(=O)(=O)c1ccc(CCC(=O)Nc2cccc(Cl)c2C)cc1`?
TEAD-YAP inh: 21; MITF inh: -1; FBW7 activator: 0; GPR151 activ: -1

How did Cc1c(Cl)cccc1NC(=O)c1cc(S(=O)(=O)N2CCN(c3ccccc3)CC2)ccc1F do in these assays?
TEAD-YAP inh: 7; MITF inh: -12; FBW7 activator: 0; GPR151 activ: -2

Results for Cc1cc(NC(=O)CN(C)CCOc2ccccc2)ccc1Br ?
TEAD-YAP inh: 5; MITF inh: 36; FBW7 activator: 0; GPR151 activ: 1

Results for COc1ccc(-n2c(=S)[nH]c3cc(C(=O)NCCC4=CCCCC4)ccc3c2=O)cc1 ?
TEAD-YAP inh: 1; MITF inh: -14; FBW7 activator: 0; GPR151 activ: -1

How did COc1ccc(Br)cc1CN1CCCC(C(N)=O)C1 (stereo not drawn) do in these assays?
TEAD-YAP inh: 3; MITF inh: -3; FBW7 activator: 0; GPR151 activ: 1

How did O=C(CCc1cccnc1)NCc1nnc2n1CCN(Cc1ccoc1)CC2 do in these assays?
TEAD-YAP inh: 14; MITF inh: 3; FBW7 activator: 0; GPR151 activ: 1

How did COc1cccc(CN2CCN(Cc3ccccc3[N+](=O)[O-])CC2)c1OC do in these assays?
TEAD-YAP inh: -6; MITF inh: 61*; FBW7 activator: -1; GPR151 activ: -1; MITF confirm: 21; AS interf ctr: 27

What do the screens show for `O=S(=O)(O)c1ccc(N/N=C2\CCc3ccccc32)cc1`?
TEAD-YAP inh: 16; MITF inh: 67*; FBW7 activator: 0; GPR151 activ: -1; MITF confirm: 46*; AlphaScreen DR: >6.5; AS interf ctr: -2

How did CCSc1nc(N)c(C#N)c(CC)c1C#N do in these assays?
TEAD-YAP inh: -5; MITF inh: 2; FBW7 activator: 0; GPR151 activ: 1

How did CN1C(=O)C(c2nnc(Nc3ccccc3)s2)C2c3ccccc3OC13CCCC23 (stereo not drawn) do in these assays?
TEAD-YAP inh: -12; MITF inh: 10; FBW7 activator: 0; GPR151 activ: 3

Results for c1cncc(CNc2nc(NCc3cccnc3)c3ncn(-c4ccsc4)c3n2)c1 ?
TEAD-YAP inh: -16; MITF inh: 5; FBW7 activator: 0; GPR151 activ: 0

How did CN1CCN(CCOCCOc2ccc(Cl)cc2C(C)(C)C)CC1 do in these assays?
TEAD-YAP inh: 2; MITF inh: 68*; FBW7 activator: 0; GPR151 activ: 2; MITF confirm: 16; AS interf ctr: 33*
